Source: PubChem BioAssay (National Center for Advancing Translational Sciences (NCATS))
TRHR enhancer: qHTS for Small Molecule Agonists and Allosteric Enhancers of Human TRH Receptor: Primary Screen for Enhancers. Thyrotropin-releasing hormone receptor (Homo sapiens), P34981. TRHR cells, fluo-8 calcium fluorescence, EC20 TRH enhancement. enhancement, % at 2 µM. 360,000 compounds, 0.66% hits. AID 493056, 2011; in the data active = enhancement above about 30%
Target sequence (P34981 whole entry, looked up): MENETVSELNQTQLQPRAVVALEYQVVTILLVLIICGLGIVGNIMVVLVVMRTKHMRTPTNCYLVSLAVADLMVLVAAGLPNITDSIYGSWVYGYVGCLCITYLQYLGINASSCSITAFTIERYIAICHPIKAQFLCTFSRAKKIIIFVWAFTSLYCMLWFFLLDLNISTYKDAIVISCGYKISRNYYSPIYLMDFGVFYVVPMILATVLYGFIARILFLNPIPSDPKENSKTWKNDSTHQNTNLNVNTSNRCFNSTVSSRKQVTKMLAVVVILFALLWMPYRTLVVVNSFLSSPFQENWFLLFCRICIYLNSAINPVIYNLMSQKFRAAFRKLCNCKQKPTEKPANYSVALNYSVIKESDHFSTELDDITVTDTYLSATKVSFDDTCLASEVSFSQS
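Enhancer read-out: after compound pinning and an initial kinetic agonist-mode read, an EC20 of TRH (10 nM final) was injected and fluo-8 calcium signal (Ex 480/Em 530) followed at 1 s/cycle for 100 cycles in TRHR-expressing cells.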
D1 antag: Antagonist of Human D 1 Dopamine Receptor: qHTS; D(1A) dopamine receptor (Homo sapiens), P21728; 360,000 compounds, 3.2% hits; activity change, negative = inhibition, % at 10 µM; HEK293 TREx D1 cells, calcium flux, dopamine EC80; hits give low values; in the data active = activity change below about -30%
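Calcium flux readout: force-coupled, inducible Hek293 Trex D1 line, cells induced overnight at 30 C with tetracycline, dye-loaded 30–90 min at RT. Antagonism scored against EC80 dopamine challenge given 180 s after compound.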
TRHR ag: qHTS for Small Molecule Agonists and Allosteric Enhancers of Human TRH Receptor: Primary Screen for Agonists | Thyrotropin-releasing hormone receptor (Homo sapiens), P34981 | TRHR cells, calcium flux fluo-8, FDSS agonist mode | activation, % at 2 µM | 360,000 compounds, 0.18% hits
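Steps: seed TRHR cells overnight; add fluo-8 no-wash Ca dye, RT 30 min–1.5 h; record 10 s baseline; pin-transfer compounds; monitor fluorescence 1 cycle/s for the agonist window. Calcium increases flag candidate agonists.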
D1 agonist: Allosteric Agonists of the Human D1 Dopamine Receptor: qHTS | HEK293 T-REx D1 cells, calcium flux, agonist mode | activation, % at 2 µM | 360,000 compounds, 1% hits
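Tetracycline-induced HEK293 TREx D1 cells, force-coupled to calcium signalling, were dye-loaded with a no-wash calcium kit. Compound was pin-added after a 10 s baseline. Fluorescence was read kinetically at 1 cycle/s for 180 s, with calcium rises flagged as agonism.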
D1 PAM: Potentiators of Human D1 Dopamine Receptor: qHTS. HEK293 TREx D1 cells, calcium flux, dopamine EC20 potentiation. D(1A) dopamine receptor (Homo sapiens), P21728. 360,000 compounds, 0.036% hits. AID 504651, 2011. potentiation, % at 10 µM; in the data active = potentiation above about 30%
Numbers stand for hits; - = inactive. Hits are enriched below; roughly 4.7% of the tested compounds scored in any of these assays. Rule as the data show it, unless noted: active = activation above about 30%; inactive = the rest.

SMILES | TRHR enhancer | D1 antag | TRHR ag | D1 agonist | D1 PAM
CN1CCN(/N=C/c2ccc(N(c3ccccc3)c3ccccc3)cc2)CC1 | - | - | - | - | -
Cc1ccc2nc(-c3c[nH]c4ccccc34)c(Nc3ccccc3C)n2c1 | - | - | - | - | -
CCCn1c(SC(C(=O)Nc2cc(C)ccc2OC)c2ccccc2)nc2ccccc2c1=O (stereo not drawn) | - | -96 | - | - | -
CCCCc1nnc(NC(=O)C2CC(=O)N(c3ccc4c(c3)OCCO4)C2)s1 (stereo not drawn) | - | - | - | - | -
O=C(NCc1ccc2c(c1)OCO2)Nc1cccc(Cl)c1 | - | -41.2 | - | - | -
CCOc1ccc(C(=O)NCCn2cc(SCC(=O)Nc3ccccc3)c3ccccc32)cc1 | - | - | - | - | -
Cc1ccc(NC(=O)c2c(F)cccc2Cl)cc1NS(C)(=O)=O | 38 | - | - | - | -
COc1ccc(OC)c(-c2oc3ccccc3c(=O)c2O)c1 | - | - | - | - | -
c1ccc(Cn2c(NCc3ccco3)nc3ccccc32)cc1 | - | -36.5 | - | - | -
COc1cc(/C=C2\CC/C(=C\c3cc(OC)c(OC)c(OC)c3)C2=O)cc(OC)c1OC | - | - | - | - | -
COc1ccc(/C(C)=N/Nc2ccc(C(=O)O)cc2)cc1OC | - | -31 | - | - | -
O=C(NCCc1cccc(Cl)c1)c1cccc([N+](=O)[O-])c1 | - | -42.4 | - | - | -
CCn1nc(C)c(CNC(=O)c2ccc(OC3CCN(Cc4ccccn4)CC3)cc2)c1C | - | -34 | - | - | -
CCOc1ccc(NS(=O)(=O)c2ccc(C(=O)NCC3(N4CCCCC4)CCCCC3)cc2)cc1 | - | - | - | 31 | -
CCCN(C(=O)CSc1nc2ccccc2n1CC)C1CCS(=O)(=O)C1 (stereo not drawn) | - | -30.4 | - | - | -
COc1cccc(CCN2CCC(CNS(=O)(=O)c3cc(-c4cc(C)no4)ccc3C)CC2)c1 | - | -55 | - | - | -
COc1ccc(CNC(=O)C2CCN(Cc3nc(-c4ccc(Cl)cc4)oc3C)CC2)cc1 | - | - | - | - | -
NC1=NN=C(N2N=C(c3ccc(Br)cc3)CC2(O)C(F)(F)F)n2ncnc2C1 (stereo not drawn) | - | -45 | - | - | -
CC(C)C[C@H](N)c1nnc(SCc2ccc(Cl)cc2Cl)o1 | - | - | - | - | -
CC(C)CC(=O)N1CCN(C(=O)c2ccc(-c3ccccc3)cc2)CC1 | 31 | - | - | - | -
FC(F)(F)c1cc(CO[C@@H]2CCCN[C@@H]2c2ccccc2)cc(C(F)(F)F)c1 | - | - | - | 47 | -
COc1cc(CNCCc2c[nH]c3ccccc23)cc(Cl)c1OCC(N)=O | - | -31 | - | - | -
OCC[C@@H]1C[C@H](O)[C@@H](O)[C@@]2(Cc3ccccc3CO2)O1 | - | -68.9 | - | - | -
COc1ccc([N+](=O)[O-])cc1/C=N/NC(=O)CNC(=O)C(c1ccccc1)c1ccccc1 | - | -32 | - | - | -
Cc1c(Cc2ccccc2)c(=O)oc2cc(OCC(=O)N3CCC(C(N)=O)CC3)ccc12 | - | - | - | - | -
SMILES | TRHR enhancer | D1 antag | TRHR ag | D1 agonist | D1 PAM
Cc1cccc(C)c1NC(=O)N1C2CCC1CC(O)(c1cccnc1)C2 (stereo not drawn) | - | - | - | - | -
CN(C(=O)c1ccc(S(=O)(=O)N2CCCC2)cc1)C1CCCCC1 | - | - | - | - | -
c1coc(-c2nc3cc4ccccc4cc3nc2-c2ccco2)c1 | - | - | - | - | -
Clc1ccc(OCCCCCN2CCCC2)c(Br)c1 | - | - | - | 73 | -
CCS(=O)(=O)/N=C(\N)c1ccccc1 | - | - | - | - | -
COCCNC(=O)c1ccc2c(c1)S(=O)(=O)c1cc(Cl)ccc1C2=O | - | - | - | - | -
CC(=O)c1c(C)[nH]c(C(=O)Nc2ccc(Cl)c(S(=O)(=O)N(C)C)c2)c1C | - | -49.9 | - | - | -
NS(=O)(=O)OCCCc1ccccc1 | - | -37.0 | - | - | -
CCN(CC)c1ccc2cc(C(N)=O)c(=N)oc2c1 | - | - | - | - | -
O=C(OCc1csc(-c2ccccc2)n1)C1=NN(c2ccccc2)C(=O)CC1 | - | -36 | - | - | -
CCOc1ccccc1NC(=O)C1CCCN(S(=O)(=O)c2cccs2)C1 (stereo not drawn) | - | - | - | - | -
Nc1nnc(SCC(=O)Nc2ccc(N3CCOCC3)c(Cl)c2)s1 | - | -37 | - | - | -
Cc1nnc(SCc2ccc(F)cc2)s1 | - | - | - | - | -
COc1ccc(CCN(C)CCCN2CC(c3ccccc3)CC2=O)cc1OC (stereo not drawn) | - | -39 | - | - | -
OC(COc1ccc2cc(Br)ccc2c1)CN1CCN(c2ccccn2)CC1 (stereo not drawn) | - | - | - | - | -
CC(C)(C)OC(=O)CC(=O)NNC(=O)c1cc2ccccc2[nH]1 | - | - | - | - | -
CSc1ncccc1C(=O)NNC(=O)c1ccc(NS(=O)(=O)c2cccs2)cc1 | - | -45 | - | - | -
COc1ccccc1N=Nc1c(O)[nH]c2ccc(Br)cc12 | - | -60.0 | - | - | -
CC1(c2ccc(OC(F)F)cc2)NC(=O)N(CC(=O)N2CCN(C(=O)c3ccco3)CC2)C1=O (stereo not drawn) | - | -30.2 | - | - | -
Cc1cc(C)cc(NC(=O)c2cnn(-c3ccc(C)c(C)c3)c2C2CCNCC2)c1 | - | - | - | - | -
CCN(C(=O)C1CCCN(S(=O)(=O)c2c(C)noc2/C=C/N(C)C)C1)c1cccc(C)c1 (stereo not drawn) | - | - | - | - | -
Cc1cc(C)cc(NC(=O)CCS(=O)(=O)c2cccc3nsnc23)c1 | - | - | - | - | -
Cc1cc(NC(=O)C2CCCN(S(=O)(=O)c3cn(C)cn3)C2)ccc1Br (stereo not drawn) | - | - | - | - | -
CC1CCN(C(=O)CN2CC(C)Sc3ccccc32)CC1 (stereo not drawn) | - | - | - | - | -
